Compound activity from PubChem BioAssay.
The list is not random: actives were taken first. Their share in the collection is about 8.7%.
BAZ2B block: BAZ2B (human) inhibition; AlphaScreen BAZ2B-H3K14Ac peptide displacement; Potency, µM (top dose mostly 114 µM), hits mostly inhibitors; hit rate 4.4% among 360,000; AID 504333; note: nearly all actives have a fitted effect of over 60% in size
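In this displacement format the biotinylated H3(5-23) peptide acetylated at Lys14 serves as ligand at 50 nM, with BAZ2B at 50 nM in PBS pH 7.4 containing 0.01% Tween-20. Donor and acceptor beads are 10 ug/mL final.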
HP1b chromo inh: inhibitors of HP1-beta chromodomain binding to methylated histone tails | P83916 | AlphaScreen HP1-beta / biotin-H3K9me3 peptide binding | Potency, µM (doses to about 114 µM), usual class: inhibitors | hit rate 0.56% among 390,000; note: nearly all actives have a fitted effect of over 70% in size
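HP1-beta protein (50 nM final) preincubated 30 min at room temperature with biotinylated H3(1-18)K9me3 peptide (50 nM) in PBS pH 7.4, 0.01% Tween-20, then compound added for 30 min. AlphaScreen streptavidin donor/nickel chelate acceptor beads (10 ug/mL final), 30 min dark, luminescence read.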
ALOX12 inh: blocks human arachidonate 12S-lipoxygenase. P18054. purified 12hLO, xylenol orange hydroperoxide absorbance. Potency, µM (top dose mostly 108 µM), actives largely listed as inhibitors. hit rate 1.1% among 580,000. AID 1671190
Target sequence (P18054 whole entry, looked up): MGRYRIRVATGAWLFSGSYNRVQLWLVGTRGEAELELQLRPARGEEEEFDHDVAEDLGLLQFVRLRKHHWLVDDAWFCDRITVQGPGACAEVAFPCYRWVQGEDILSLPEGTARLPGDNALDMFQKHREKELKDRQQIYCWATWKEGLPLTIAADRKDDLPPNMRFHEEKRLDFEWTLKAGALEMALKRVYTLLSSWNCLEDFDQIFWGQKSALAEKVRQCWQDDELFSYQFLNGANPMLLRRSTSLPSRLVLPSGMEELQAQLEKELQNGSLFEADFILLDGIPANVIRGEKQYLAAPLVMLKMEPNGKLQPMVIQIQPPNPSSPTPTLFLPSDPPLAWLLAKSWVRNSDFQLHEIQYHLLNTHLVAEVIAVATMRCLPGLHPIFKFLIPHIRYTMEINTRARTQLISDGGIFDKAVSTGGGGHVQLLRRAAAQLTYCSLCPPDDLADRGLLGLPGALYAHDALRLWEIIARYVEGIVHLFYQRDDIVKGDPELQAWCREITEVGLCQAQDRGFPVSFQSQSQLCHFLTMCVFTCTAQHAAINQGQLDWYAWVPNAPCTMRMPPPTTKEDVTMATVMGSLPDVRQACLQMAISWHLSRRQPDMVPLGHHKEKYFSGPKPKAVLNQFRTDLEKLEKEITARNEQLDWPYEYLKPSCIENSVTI
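Hydroperoxide product was detected by ferrous iron/xylenol orange as the 573 to 405 nm absorbance ratio. Arachidonic acid at 40 uM (final) was turned over for 30 min at room temperature by 150 nM human 12hLO, pH 7.0 Hepes buffer, after 15 min compound preincubation.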
Sfp inh: inhibitors of Bacillus subtilis Sfp phosphopantetheinyl transferase. Q9F4F7. Biochemical Sfp PPTase activity, qHTS. Potency, µM, usual class: inhibitors. hit rate 3.5% among 310,000;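 note: the enzyme is Sfp with the accession as filed and its product quenches rhodamine fluorescence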
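With Hepes-Na pH 7.6 buffer containing 10 mM MgCl2, Sfp (15 nM) modified BHQ-2-YbbR (12.5 uM) using rhodamine-CoA (5 uM). Two reads 30 minutes apart at 525/598 nm yielded each well's rate.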
JMJD2A Tudor: blocks the human JMJD2A Tudor domain; O75164; AlphaScreen JMJD2A-Tudor / H3K4me3 peptide binding; Potency, µM (titrated, usually from 114 µM), most hits filed as inhibitors; hit rate 4.4% among 390,000; note: nearly all actives have a fitted effect of over 50% in size
G9a inh: inhibitors of human histone lysine methyltransferase G9a; Potency, µM (titrated, usually from 102 µM), most hits filed as inhibitors; Q96KQ7; G9a H3K9 monomethylation, AlphaScreen, 2 h; AID 504332; hit rate 8.8% among 350,000; note: nearly all actives have a fitted effect of over 75% in size
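Enzyme 20 nM + cpd, 15 min RT; add b-H3K9 pep 500 nM / SAM 20 uM; 2 h RT; anti-H3K9me1 Ab 0.5 ug/mL + SA donor / anti-rabbit acceptor beads 20 ug/mL each, 10 min; AlphaScreen read.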
Numbers stand for hits; [ ] = dose if it differs, or a comment. Calls come from the whole dose curve; as a rule, active = well fitted curve in the direction sought with a large enough effect; inconclusive = small, poorly fitted or top-dose-only effect, or another doubt; inactive = no such curve, though single readings can be large; an effect the other way counts as inactive or inconclusive.

What do the screens show for `CCOc1ccc2cc(C(=O)N3CCC(N4CCCCC4)CC3)[nH]c2c1`?
ALOX12 inh: inactive

How did CCCCn1c(-c2cccnc2)nc2cc3[nH]c(=O)c(C(C)C)nc3cc21 do in these assays?
BAZ2B block: inactive; HP1b chromo inh: inactive; ALOX12 inh: inactive; Sfp inh: inactive; JMJD2A Tudor: inactive; G9a inh: inconclusive

What do the screens show for `c1cncc(-c2csc(NCc3ccco3)n2)c1`?
BAZ2B block: inactive; HP1b chromo inh: inactive; ALOX12 inh: inactive; Sfp inh: inactive; JMJD2A Tudor: inconclusive; G9a inh: inactive[12.7 µM]

What do the screens show for `CCOc1ccc2nc(NC(=O)c3cnc(C)cn3)sc2c1`?
BAZ2B block: inactive; HP1b chromo inh: inactive; ALOX12 inh: inactive; Sfp inh: inactive; JMJD2A Tudor: inactive; G9a inh: 45µM

How did Cc1ccc(-c2nc(=S)c3c(n2Cc2ccco2)CCCC3)cc1 do in these assays?
BAZ2B block: inactive; HP1b chromo inh: inactive; ALOX12 inh: inconclusive; Sfp inh: inactive; JMJD2A Tudor: inactive; G9a inh: inactive[12.7 µM]

What do the screens show for `Cc1ccc(C)c(N(C(=O)c2snc(C(N)=O)c2N)C(C(=O)NCC2CCCO2)c2cccs2)c1` (stereo unspecified)?
BAZ2B block: inactive; HP1b chromo inh: inactive; ALOX12 inh: inactive; Sfp inh: inactive; JMJD2A Tudor: 11µM; G9a inh: inactive

Results for Cc1cc(C)cc(OCCCCn2cncn2)c1 ?
BAZ2B block: inconclusive; HP1b chromo inh: inconclusive; ALOX12 inh: inconclusive; Sfp inh: inactive; JMJD2A Tudor: 28.2µM; G9a inh: 10µM

Results for OC(C#CCN1CCCCCC1)(c1ccccc1)c1cccnc1 (stereo unspecified) ?
BAZ2B block: inactive; HP1b chromo inh: inactive; ALOX12 inh: inactive; Sfp inh: inactive; JMJD2A Tudor: inactive; G9a inh: 18µM

Results for C[C@H](NC(=O)c1nc[nH]c1C(=O)NCCCCCN)C(=O)OC(C)(C)C ?
BAZ2B block: 50µM; HP1b chromo inh: inactive; ALOX12 inh: inactive; JMJD2A Tudor: 56µM; G9a inh: inactive[2.33 µM]

How did O=C(c1ccc(Cl)cc1)c1oc2ccccc2c1CS(=O)c1ccccc1 (stereo unspecified) do in these assays?
BAZ2B block: inactive; HP1b chromo inh: inactive; ALOX12 inh: inconclusive; Sfp inh: 44.7µM; JMJD2A Tudor: inconclusive; G9a inh: inconclusive

How did N=C(CC(O)COc1ccccc1-c1ccccc1)N1CCCCC1 (stereo unspecified) do in these assays?
ALOX12 inh: inactive; Sfp inh: inactive; G9a inh: inactive

Results for Cc1ccc(NCCC(=O)c2cccs2)cc1C ?
BAZ2B block: inconclusive; HP1b chromo inh: inconclusive; ALOX12 inh: inactive; Sfp inh: inactive; JMJD2A Tudor: 56µM; G9a inh: 32µM

What do the screens show for `Cc1c(N=c2scc(-c3ccccc3)n2C)c(=O)n(-c2ccccc2)n1C`?
BAZ2B block: inconclusive; HP1b chromo inh: inactive; ALOX12 inh: inactive; Sfp inh: inactive; JMJD2A Tudor: inactive; G9a inh: inactive

How did O=[S+]([O-])(Nc1cccnc1)c1ccc2c(c1)OCCN(CC1CCOCC1)C2 do in these assays?
ALOX12 inh: inactive

What do the screens show for `CCOc1cc(C(=O)Nc2ncn[nH]2)cc(OCC)c1OCC`?
BAZ2B block: 56µM; HP1b chromo inh: inactive; ALOX12 inh: inactive; Sfp inh: inactive; JMJD2A Tudor: inactive; G9a inh: inactive

What do the screens show for `CCCN1C(=O)S/C(=C\c2ccc(N3CCOCC3)cc2C)C1=O`?
BAZ2B block: inconclusive; Sfp inh: inactive; G9a inh: inactive

What do the screens show for `Cc1nc2c3ccccc3nc(NNC(=O)CCC(=O)NCCC(C)C)n2n1`?
BAZ2B block: inactive; HP1b chromo inh: inactive; ALOX12 inh: inactive; Sfp inh: inactive; JMJD2A Tudor: inactive; G9a inh: 50µM

How did CC(C)c1ccc(-n2ccc3nc(N4CCOCC4)ncc3c2=O)cc1 do in these assays?
ALOX12 inh: inactive

How did CCc1nnc(NC(=O)c2cc(-c3ccc(C)cc3)nc3ccccc23)s1 do in these assays?
ALOX12 inh: inactive

Results for COc1ccc(N2CCN(C(=O)c3nc(SC)ncc3Cl)CC2)cc1 ?
BAZ2B block: inactive; HP1b chromo inh: inactive; ALOX12 inh: inactive; JMJD2A Tudor: inactive; G9a inh: 10µM

What do the screens show for `CCCCn1c(-c2ccco2)nc2ccccc2c1=O`?
BAZ2B block: inactive; HP1b chromo inh: inactive; ALOX12 inh: inactive; Sfp inh: inactive; JMJD2A Tudor: inactive; G9a inh: 50.1µM
